In PubChem BioAssay (EPA / NIEHS) one finds outcome and AC50 data, which are given here for 47 compounds.

Inconclusive results are not listed. More than one record can exist for a structure, and the calls need not agree. Calls of active or inactive are those of the source. How the source made its calls: active means hit-call score of the fitted dose curve at least 0.9, where 1 is the maximum; inconclusive means response in the unintended direction; inactive means score below 0.9.

Test [1] has as its target Cellular tumor antigen p53 (Homo sapiens) (UniProt P04637). The test can be described thus: TOX21_p53_BLA_p3_ratio: Tox21 HCT-116 p53 Agonism Beta-lactamase Assay, Ratio, Phase 3 (AID 2283596). In outline:
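Cells were seeded at 4000/well, rested 5 h at 37C, then dosed with DMSO compound solutions (217-fold dilution) for 16 h. CCF4-AM substrate was loaded for 2 h at room temperature, and the 460/530 nm emission ratio was fitted for gain of signal versus DMSO.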

A short description of test [2]: TOX21_p53_BLA_p4_viability: Viability Assessment in the Tox21 HCT-116 p53 Agonism Beta-lactamase Assay, Phase 4 (AID 2283597).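 Further: hits lower the luminescence signal meaning cytotoxicity.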 In outline:
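In this multiplexed secondary endpoint, HCT116 cells (4000 per well, compound at 5 h, 16 h treatment) received CellTiter-Glo after the beta-lactamase read. Luminescence after 30 min RT reflects ATP, and falling signal marks cytotoxicity.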

The target in test [3] is Cellular tumor antigen p53 (Homo sapiens) (UniProt P04637). The test is described as follows: TOX21_p53_BLA_p5_ratio: Tox21 HCT-116 p53 Agonism Beta-lactamase Assay, Ratio, Phase 5 (AID 2283599). In outline: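 HCT-116 p53-bla cells (4000/well) plated 5 h, dosed with compound (217-fold DMSO dilution) for 16 h at 37 C; CCF4-AM substrate 2 h at room temperature. Activity is the 460/530 nm emission ratio (405 nm excitation), fitted in gain-of-signal direction versus DMSO.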
Chain of Cellular tumor antigen p53 (Homo sapiens) (P04637 whole entry, looked up): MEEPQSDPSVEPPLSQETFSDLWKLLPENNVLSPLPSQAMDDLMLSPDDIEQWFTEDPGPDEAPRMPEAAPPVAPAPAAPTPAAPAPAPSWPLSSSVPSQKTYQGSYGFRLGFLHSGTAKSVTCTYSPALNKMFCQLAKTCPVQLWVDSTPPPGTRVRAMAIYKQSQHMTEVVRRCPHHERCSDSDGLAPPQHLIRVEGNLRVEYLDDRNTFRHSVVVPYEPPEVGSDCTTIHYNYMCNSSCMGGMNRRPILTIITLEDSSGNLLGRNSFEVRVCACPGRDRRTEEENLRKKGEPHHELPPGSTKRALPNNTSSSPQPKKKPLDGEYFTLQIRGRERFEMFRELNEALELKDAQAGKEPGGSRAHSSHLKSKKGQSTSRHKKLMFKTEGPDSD

Test [4] in a line: TOX21_p53_BLA_p5_viability: Viability Assessment in the Tox21 HCT-116 p53 Agonism Beta-lactamase Assay, Phase 5 (AID 2283600). A digest of the protocol:
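Here cell health was gauged by ATP levels in wells holding 4000 cells, each treated 16 h with DMSO-delivered compounds at 217-fold dilution; reduced luminescence marked toxicity.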

Test [5] deals with Cellular tumor antigen p53 (Homo sapiens) (UniProt P04637). The test can be described thus: TOX21_p53_BLA_p4_ratio: Tox21 HCT-116 p53 Agonism Beta-lactamase Assay, Ratio, Phase 4 (AID 2283601). A digest of the protocol:
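HCT-116 p53 beta-lactamase reporter cells (4000/well) preincubated 5 h, then compound (217-fold dilution of DMSO stock) for 16 h at 37C. CCF4-AM substrate added 2 h at room temperature; 460/530 nm emission ratio fitted upward versus DMSO.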

The nature of test [6]: Tanguay_ZF_120hpf_AXIS_legacy: (Legacy) Oregon State University Tanguay Lab 120 Hour Post-fertilization zebrafish Assay for Body Axis Malformation (AID 2283635).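 On AC50: potency for an increased fraction of larvae scored with body axis malformation.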 A digest of the protocol:
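Each dechorionated embryo was exposed alone from 6 hpf, with DMSO at 0.64% (vol/vol) and trimethyltin chloride 5 uM as positive control. Axis malformation was recorded at 120 hpf unless the embryo had died.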

For `CCCCCCOC(C)=O`, the result in test [1], in test [3], in test [4] and in test [5] was inactive. In addition, in test [2], the AC50 was 24.9 µM (active).
Turning to `CN(C)CCCNCCCN(C)C`, the result in test [1], in test [2], in test [3], in test [4] and in test [5] was inactive.
Turning to `CCCO`, the result in test [1], in test [2], in test [3] and in test [4] was inactive.
`OC[C@@H](O)[C@H](O)[C@@H](O)[C@@H](O)CO`: the result in test [1], in test [2], in test [3] and in test [4] was inactive.
Regarding `CC(C)Cc1ccccc1`, the result in test [1], in test [2], in test [3], in test [4] and in test [5] was inactive.
`[Na+]`: the result in test [1], in test [2], in test [3], in test [4] and in test [5] was inactive.
For the compound `Cc1cccc(O)c1`, the outcome in test [1], in test [2], in test [3] and in test [4] was inactive.
Consider `O=C(C=Cc1ccccc1)OCCCc1ccccc1`, for which the outcome in test [1], in test [2], in test [3], in test [4] and in test [5] was inactive.
As to `CCCCCCCC1CCCC1=O` (stereo not drawn), the outcome in test [1], in test [2], in test [3], in test [4] and in test [5] was inactive.
Turning to `CN(C)CCC=C1c2ccccc2CCc2ccccc21`, the result in test [1], in test [2] and in test [5] was inactive. In test [2], the AC50 is 72.1 µM (active).
For `O=C(c1ccc(OCCN2CCCCC2)cc1)c1c(-c2ccc(O)cc2)sc2cc(O)ccc12`, the result in test [6] was inactive.
On to `COC(=O)c1ccc(C(=O)OC)cc1`, for which, in test [6], the concentration at half-maximal activity (AC50) was 21.1 µM (active).
As for `CCCCN(CCO)CCO`, the outcome in test [1] and in test [4] was inactive.
Turning to `CC(C)(C)c1cccc(O)c1`, the outcome in test [1], in test [3], in test [4] and in test [5] was inactive.
As for `NC(=O)c1cnccn1`, the result in test [1], in test [3], in test [4] and in test [5] was inactive.
For the compound `CN(C)c1ccc(C=O)cc1`, the outcome in test [1], in test [4] and in test [5] was inactive.
On to `CC1=CCC(=C(C)C)CC1`, for which the result in test [1], in test [3] and in test [5] was inactive.
With `c1ccc(-c2nn[nH]n2)cc1`, the result in test [1], in test [3] and in test [5] was inactive.
In the case of `ClCCOCCOCCCl`, the outcome in test [1], in test [3], in test [4] and in test [5] was inactive.
With `CCCCN(CCCC)CCCCCCN(CCCC)CCCC`, the outcome in test [1], in test [3] and in test [5] was inactive.
For the compound `CCC(C)(C)c1cc(O)c(C(C)(C)CC)cc1O`, the outcome in test [1], in test [3], in test [4] and in test [5] was inactive.
On to `CC(=O)C1C(=O)C=C(C)OC1=O` (stereo not drawn), for which the outcome in test [1], in test [3] and in test [5] was inactive.
On to `C1=COCCC1`, for which the outcome in test [1], in test [4] and in test [5] was inactive.
For the compound `CCCCOC(=O)C(C)OC(=O)CCC` (stereo not drawn), the result in test [1], in test [4] and in test [5] was inactive.
Turning to `CC1=CC(C)C(C=O)C(C)C1` (stereo not drawn) (tested in a mixture with another compound), the outcome in test [1], in test [4] and in test [5] was inactive.
In the case of `CCOC(=O)CCCCCCCCC(=O)OCC`, the outcome in test [1], in test [3], in test [4] and in test [5] was inactive.
As for `O=C(O)C1=NN(c2ccc(S(=O)(=O)O)cc2)C(=O)C1`, the outcome in test [1], in test [3], in test [4] and in test [5] was inactive.
Consider `CCCCCC#CC(=O)OC`, for which the result in test [1], in test [3] and in test [5] was inactive.
`CC(C)COC(=O)c1ccccc1`: the outcome in test [1], in test [3], in test [4] and in test [5] was inactive.
With `C=CCS(=O)(=O)O`, the outcome in test [1], in test [3], in test [4] and in test [5] was inactive.
For the compound `NC(=O)NC(N)=O`, the outcome in test [1], in test [3], in test [4] and in test [5] was inactive.
With `CC(C)CCOC(=O)CC(C)C`, the outcome in test [1], in test [3] and in test [5] was inactive.
Consider `CC(=O)c1ccc(O)cc1`, for which the outcome in test [1], in test [3], in test [4] and in test [5] was inactive.
For the compound `CC1=CCC(C(C)C)=CC1`, the outcome in test [1], in test [4] and in test [5] was inactive.
Regarding `CC12CCC(C1)C(C)(C)C2O` (stereo not drawn), the outcome in test [1], in test [4] and in test [5] was inactive.
As to `C=CC(C)(CCC=C(C)C)OC(=O)CC` (stereo not drawn), the outcome in test [1], in test [3], in test [4] and in test [5] was inactive.
`C=CCOCC(O)CO` (stereo not drawn): the result in test [1], in test [3] and in test [5] was inactive.
As for `O=C(O)c1ccco1`, the outcome in test [1], in test [3] and in test [4] was inactive.
With `CCCCCCCCCCCCN1CCOCC1`, the outcome in test [1], in test [3] and in test [4] was inactive.
Consider `CCC(C)(C)C1CCC(=O)CC1`, for which the result in test [1], in test [3], in test [4] and in test [5] was inactive.
On to `CCCCCC1CCC(=O)O1` (stereo not drawn), for which the outcome in test [1], in test [3] and in test [5] was inactive.
Regarding `CCCCCCCCCC(=O)OCC`, the outcome in test [1], in test [3], in test [4] and in test [5] was inactive.
For `C=CCOC(=O)/C=C\C(=O)OCC=C`, the outcome in test [1], in test [3], in test [4] and in test [5] was inactive.
For the compound `CC(=O)OC(C)(C)C1CC=C(C)CC1` (stereo not drawn), the result in test [1], in test [3], in test [4] and in test [5] was inactive.
As for `C/C=C(\C)C(=O)OC/C=C(\C)CCC=C(C)C`, the outcome in test [1], in test [3] and in test [5] was inactive.
Consider `CCCCC(CC)COCCO` (stereo not drawn), for which the result in test [1], in test [3] and in test [5] was inactive.
Regarding `N=C1N=C(N)c2ccccc21`, the AC50 in test [1] is 27.3 µM (active); in test [3], 13.3 µM (active). In addition, the outcome in test [4] and in test [5] was inactive.

The AC50 is the concentration giving half of the maximal activity seen.
